Experimental data from the OligoGym collection.
Further: reference of the scale not given here.

What follows are sequences tested against RNF219 (assay: pooled miR-30 sensor sort-seq; sequence = guide strand). Details: shRNA.
TCTGTTATCAACTTCAGCCTTC showed a sensor-assay potency score (higher = more potent) of 0.456. For TACTTGTATCTGTCACATCTAA, the sensor-assay potency score (higher = more potent) was -0.451. Sequence TTAGCTTATCCACATCATCTTT has a sensor-assay potency score (higher = more potent) of -0.899. Work on TTGATCTGTGACTCCAAGCTGA yielded a sensor-assay potency score (higher = more potent) of 0.034. TCTGTCTGAAACAAGCAGCTTG showed a sensor-assay potency score (higher = more potent) of -0.169. With TTTTGGATAAACATAAGCCTGA the sensor-assay potency score (higher = more potent) was -0.319.

Each sequence was assayed against RNF41 in the same assay as above. Details: shRNA.
For TAATTTATAGACATTTTAGGGG, the sensor-assay potency score (higher = more potent) was 0.0646. TAGTTCTCATAGTAGCGTCGGT showed a sensor-assay potency score (higher = more potent) of -0.784. In the case of TCATCTGTCTAGTCTCTAGTGT, the sensor-assay potency score (higher = more potent) is reported as -0.527. TTCAGCTGACGTCTTCTCCAGC was tested, and the sensor-assay potency score (higher = more potent) was -0.881. Work on TCTGATTTCCATCTCTTCCTGA yielded a sensor-assay potency score (higher = more potent) of 0.105. AAGATCTTCGTCAACATCCCCC gave a sensor-assay potency score (higher = more potent) of -0.164. TTTGACAACATGTTCCGCATGA gave a sensor-assay potency score (higher = more potent) of 0.502. For ATCTGTCTAGTCTCTAGTGTGG, the sensor-assay potency score (higher = more potent) was -0.878. Sequence TAGCGTCGGTTCATCTGTCTAG has a sensor-assay potency score (higher = more potent) of 0.0647. Work on AACATGTTCCGCATGATCCGAG yielded a sensor-assay potency score (higher = more potent) of -0.3. ATCTTCGTCAACATCCCCCTGG was tested, and the sensor-assay potency score (higher = more potent) was -0.316.

The sequences below were run against RNMTL1 in the same assay as above. Details: shRNA.
With TTGTCAGCCACATAGACCCGAG the sensor-assay potency score (higher = more potent) was -0.82. In the case of TTATTGATAATGGGCATCCGGA, the sensor-assay potency score (higher = more potent) is reported as -0.992. TTATTAGACATCTCAGCCTGGG gave a sensor-assay potency score (higher = more potent) of -0.331. TACTATTGTCATTACACTGCTC gave a sensor-assay potency score (higher = more potent) of 0.0183. With TTTCCTGTAACTGTATGACGGC the sensor-assay potency score (higher = more potent) was -0.465. TTGGTGAGTAACACTTTGCTGC gave a sensor-assay potency score (higher = more potent) of -0.11. TTTACTATTGTCATTACACTGC was tested, and the sensor-assay potency score (higher = more potent) was -0.096. Sequence TTTATTAGACATCTCAGCCTGG has a sensor-assay potency score (higher = more potent) of 0.616. TTCTGTTCCACCACCTCTCCGG was tested, and the sensor-assay potency score (higher = more potent) was -0.00954. For TAGCTTTATTAGACATCTCAGC, the sensor-assay potency score (higher = more potent) was -0.834. TTGTGAAACTTCATCACTCGTT was tested, and the sensor-assay potency score (higher = more potent) was 0.595. TGATGCTTCAGGAACTTTCTGG gave a sensor-assay potency score (higher = more potent) of -0.0145.

Each sequence was assayed against RNPC3 in the same assay as above. Details: shRNA.
TATATCAAACATGATCCGCTGT showed a sensor-assay potency score (higher = more potent) of 0.81. TTTCTTGAACATGTTTAGCTAA gave a sensor-assay potency score (higher = more potent) of -0.355. TTGGTCTAGCAGATCGAGCAAA was tested, and the sensor-assay potency score (higher = more potent) was -1.03. With TTCTTGAACATGTTTAGCTAAA the sensor-assay potency score (higher = more potent) was -1.09. TATTGTTTTAGGTCTTTTGGGC was tested, and the sensor-assay potency score (higher = more potent) was -0.105. TTCCTCACAATTTTGTTCCTTT gave a sensor-assay potency score (higher = more potent) of 1.11. TTAAATACACTTTCAAAGCTGT gave a sensor-assay potency score (higher = more potent) of 0.272. With TTTTTCTTTATCATCTTCGACA the sensor-assay potency score (higher = more potent) was -0.554. TTCTCTAGAAATTCTGCCCTTT showed a sensor-assay potency score (higher = more potent) of -0.078. TCGAGCAAACTGAACCACCATG gave a sensor-assay potency score (higher = more potent) of -1.27. For TTCTTTATCATCTTCGACAGGG, the sensor-assay potency score (higher = more potent) was 0.314.
